Here are results for 40 molecules from ChEMBL document CHEMBL3433997, “St. Jude Leishmania screening dataset” (2016).

What is called inhibition is the drop in the measured response relative to a control, in per cent.

Chain of Solute carrier family 2, facilitated glucose transporter member 1 (Homo sapiens) (P11166 whole entry): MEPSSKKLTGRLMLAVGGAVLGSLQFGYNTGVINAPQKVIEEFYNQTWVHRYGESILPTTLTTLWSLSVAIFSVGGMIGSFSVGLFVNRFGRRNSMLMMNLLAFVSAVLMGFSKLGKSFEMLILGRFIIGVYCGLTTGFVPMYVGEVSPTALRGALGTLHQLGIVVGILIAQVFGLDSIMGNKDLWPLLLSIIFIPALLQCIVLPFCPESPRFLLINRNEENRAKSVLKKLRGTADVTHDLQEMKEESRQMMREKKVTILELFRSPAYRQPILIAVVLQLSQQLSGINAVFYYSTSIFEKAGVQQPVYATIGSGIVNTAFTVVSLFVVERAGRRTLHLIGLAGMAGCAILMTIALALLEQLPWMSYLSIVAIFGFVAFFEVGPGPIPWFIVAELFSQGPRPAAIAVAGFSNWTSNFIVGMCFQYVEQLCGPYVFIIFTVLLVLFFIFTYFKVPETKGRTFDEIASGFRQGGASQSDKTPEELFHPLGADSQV

The first test addresses Solute carrier family 2, facilitated glucose transporter member 1 (Homo sapiens) (UniProt P11166). Description: ST_JUDE_LEISH: Cytotoxicity at 2uM final concentration against transgenic Leishmania Mexicana promastigotes LmGLUT1 that are glucose transport deficient and complemented with the human glucose transporter GLUT1. Activity is measured by DNA content using SYBR green in vitro. In kind it is functional.
For `Cc1[nH]c(C)c([N+](=O)[O-])c(=O)c1-c1ccc(Oc2ccc(OC(F)(F)F)cc2)cc1`, the inhibition turned out to be 0.69%.

As for `O=C(c1cccc(-c2ccc(-c3nc4cc(F)ccc4[nH]3)s2)c1)N1CCCCC1CN1CCC(O)C1` (stereo not given), the inhibition was 2.59%.

On to `CCOc1ccc(Cc2c(C)nc3nc(N)nc(N)c3c2C)cc1`, for which the inhibition was 29.1%.

As to `CC(=O)Nc1nc(C)c(-c2csc(Nc3ccc(Cl)cc3)n2)s1`, the inhibition is -0.76%.

As for `CN1CCC(c2ccc(NC(=O)c3ccc(-c4cccc(C(F)(F)F)c4)o3)cc2)CC1`, the inhibition is 2.13%.

Take `Fc1ccc2[nH]c(-c3ccccc3)nc2c1CN1CCC(N2CCCC2)CC1`: the inhibition is -0.78%.

Turning to `Cc1ccc(S(=O)(=O)n2nccc2-c2c(-c3ccc(Cl)cc3)noc2C)cc1`, the inhibition came out at 3.44%.

As for `O=C(Nc1ccc(Cl)cc1)N[C@H]1CCN(Cc2ccc(OCCCN3CCCCC3)cc2)C1`, the inhibition is -0.92%.

`O=C(NC1c2ccccc2Oc2ccccc21)c1ccccc1O`: the inhibition is -3%.

In the case of `CNC(=O)c1ccccc1Nc1nc(Nc2ccc(C(=O)O)cc2)ncc1Cl`, the inhibition was -1.75%.

Take `CCCCCCN1CCC(NCc2ccc(OCCN3CCCC3)cc2)CC1`: the inhibition was -1.34%.

`CCNc1cc(C(=O)N[C@@H](Cc2ccccc2)[C@H](O)CNC(C)(C)Cc2cccc(OC)c2)cc(N2CCCC2=O)c1`: the inhibition is -2.08%.

On to `CCCC[C@@H](C(=O)NCc1ccccc1C(F)(F)F)N1C(=O)CCC1C(=O)Nc1ccc([N+](=O)[O-])cc1` (stereo not given in full), for which the inhibition was found to be 1.1%.

For `CC(C)c1cccc(OCC2CCN(c3ncc(C(=O)NC4CC4)cc3Cl)CC2)c1`, the inhibition stood at 1.56%.

Consider `O=C(Nc1cc(C(F)(F)F)cc(C(F)(F)F)c1)Nc1ccc(Cl)c(Cl)c1`, for which the inhibition was 0.47%.

Turning to `Cc1ccc(NC(=O)c2cccc(CN3CCCN(CC4CCCCC4)CC3)c2)cc1F`, the inhibition is -0.17%.

Consider `CCOC(=O)N1CCN(C(=O)Nc2ccc(Cl)cc2)CC1`, for which the inhibition came to 1.34%.

Take `COc1cc(-c2nc(-c3ccncc3)c(-c3ccc4c(c3)CCC4=NO)[nH]2)ccc1OCCN1CCCCC1`: the inhibition was -5.14%.

As for `COc1cc2nc(NCCc3ccccc3)nc(NCc3nccs3)c2cc1OC`, the inhibition amounted to 1.89%.

Turning to `CC1(C)NC(=N)N=C(NOCC=Cc2ccccc2)N1`, the inhibition is 3.05%.

Take `CCOC(=O)c1cnc2c(OC)cc(OC)c(Cl)c2c1Nc1cccc(C)c1C`: the inhibition was 0.67%.

Regarding `Cc1noc(C)c1-c1cccc(CNCc2cccc(-c3cccc(-c4nc5cc(C(F)(F)F)ccc5[nH]4)c3)c2)c1`, the inhibition was 0.14%.

`Cc1cc(N[C@@H](CC(C)C)C(=O)NCCOc2ccccc2)nc(NCCOc2ccccc2)n1`: the inhibition was determined as 3.79%.

For the molecule `Cc1ccc(-c2nc(N3CCN(C(=O)c4ccco4)CC3)c3ccccc3n2)cc1`, the inhibition worked out at 2.55%.

For the molecule `COc1ccc(CNC(=N)Nc2nc(-c3ccc(OCCCn4ccnc4)cc3)cs2)cc1`, the inhibition was 10.6%.

Turning to `Cc1ccc(Nc2ccnc(Nc3ccc4c(c3)CS(=O)(=O)C4)n2)cc1O`, the inhibition worked out at 2.49%.

On to `N#Cc1ccc(N2C[C@@H](OCc3ccccc3)C[C@H]2C(=O)NCCC(c2ccccc2)c2ccccc2)c2ccccc12`, for which the inhibition amounted to 5.42%.

As to `CN1CCCC(CN2CCN(Cc3ccc(-c4cccc(-c5nc6ccccc6[nH]5)c4)cc3)CC2)C1` (stereo not given), the inhibition was determined as 3.67%.

On to `Cc1cc(C(F)(F)F)cc(-n2ncc(-c3ccc(C(=O)NCCNCc4ccccc4)cc3)c2N)n1`, for which the inhibition amounted to 0.77%.

As for `O=c1cc(NCC2(CNCc3cn(Cc4ccccc4)c4ccccc34)CCCCC2)[nH]c2ccccc12`, the inhibition was 4.81%.

Turning to `Fc1ccc(CN2CCN(c3ncnc4cc(-c5ccccc5)sc34)CC2)cc1`, the inhibition is -1.67%.

Take `CC1CCN(Cc2c(O)ccc3c(CN4CCC(C)CC4)c(O)ccc23)CC1`: the inhibition was 4.79%.

For the molecule `Cc1ccc(Nc2nnc(SCC(=O)Nc3ccc(CN4CCCC4)cc3)s2)cc1`, the inhibition is 0.83%.

As to `COc1c(C2CCN(CCCCNC(=O)c3cc(-c4ccc(C#N)cc4)n[nH]3)CC2)ccc2c1CCCC2`, the inhibition is -0.72%.

For the molecule `CCOc1c(CCNCCCCNCCc2ccc3ccccc3c2OCC)ccc2ccccc12`, the inhibition worked out at 111%.

For the molecule `CN/C(=N\O)NCCN(C)C`, the inhibition is 3.01%.

For `COc1ccc(CCNc2nc(NCc3ccccc3)c3cc(OC)c(OC)cc3n2)cc1OC`, the inhibition stood at 5.66%.

For the molecule `Cc1cc(N[C@@H](CC(C)C)C(=O)Nc2ccccc2)nc(NCc2ccccc2C)n1`, the inhibition came to 8.7%.

Turning to `O=C(Nc1ccc(SC(F)(F)F)cc1)Nc1ccnc2ccccc12`, the inhibition is -1.32%.

Consider `O=[N+]([O-])c1ccc(Nc2nc(N/N=C/c3cc(Cl)cc(Cl)c3O)nc(Nc3ccccc3)n2)cc1`, for which the inhibition was 2.04%.

Another test addresses Hexose transporter 1 (Plasmodium falciparum) (UniProt O97467). Description: ST_JUDE_LEISH: Cytotoxicity at 2uM final concentration against transgenic Leishmania Mexicana promastigotes LmPfHT that are glucose transport deficient and complemented with the Plasmodium falciparum hexose transporter. Activity is measured by DNA content using SYBR green in vitro. Format: functional.
`Cc1[nH]c(C)c([N+](=O)[O-])c(=O)c1-c1ccc(Oc2ccc(OC(F)(F)F)cc2)cc1`: the inhibition is 1.27%.

Regarding `O=C(c1cccc(-c2ccc(-c3nc4cc(F)ccc4[nH]3)s2)c1)N1CCCCC1CN1CCC(O)C1` (stereo not given), the inhibition came to 1.6%.

Turning to `CCOc1ccc(Cc2c(C)nc3nc(N)nc(N)c3c2C)cc1`, the inhibition is 41.5%.

As to `CC(=O)Nc1nc(C)c(-c2csc(Nc3ccc(Cl)cc3)n2)s1`, the inhibition is -1.35%.

Take `CN1CCC(c2ccc(NC(=O)c3ccc(-c4cccc(C(F)(F)F)c4)o3)cc2)CC1`: the inhibition was found to be 1.69%.

Take `Fc1ccc2[nH]c(-c3ccccc3)nc2c1CN1CCC(N2CCCC2)CC1`: the inhibition came out at 0.83%.

As to `Cc1ccc(S(=O)(=O)n2nccc2-c2c(-c3ccc(Cl)cc3)noc2C)cc1`, the inhibition is 3.35%.

`O=C(Nc1ccc(Cl)cc1)N[C@H]1CCN(Cc2ccc(OCCCN3CCCCC3)cc2)C1`: the inhibition was determined as 1.45%.

Regarding `O=C(NC1c2ccccc2Oc2ccccc21)c1ccccc1O`, the inhibition is -0.11%.

In the case of `CNC(=O)c1ccccc1Nc1nc(Nc2ccc(C(=O)O)cc2)ncc1Cl`, the inhibition was 1.77%.

For the molecule `CCCCCCN1CCC(NCc2ccc(OCCN3CCCC3)cc2)CC1`, the inhibition is -0.02%.

For `CCNc1cc(C(=O)N[C@@H](Cc2ccccc2)[C@H](O)CNC(C)(C)Cc2cccc(OC)c2)cc(N2CCCC2=O)c1`, the inhibition was -1.02%.

As to `CCCC[C@@H](C(=O)NCc1ccccc1C(F)(F)F)N1C(=O)CCC1C(=O)Nc1ccc([N+](=O)[O-])cc1` (stereo not given in full), the inhibition was found to be 2.37%.

In the case of `CC(C)c1cccc(OCC2CCN(c3ncc(C(=O)NC4CC4)cc3Cl)CC2)c1`, the inhibition was -0.04%.

As to `O=C(Nc1cc(C(F)(F)F)cc(C(F)(F)F)c1)Nc1ccc(Cl)c(Cl)c1`, the inhibition was 1.04%.

As to `Cc1ccc(NC(=O)c2cccc(CN3CCCN(CC4CCCCC4)CC3)c2)cc1F`, the inhibition came out at 0.26%.

Regarding `CCOC(=O)N1CCN(C(=O)Nc2ccc(Cl)cc2)CC1`, the inhibition turned out to be 1%.

In the case of `COc1cc(-c2nc(-c3ccncc3)c(-c3ccc4c(c3)CCC4=NO)[nH]2)ccc1OCCN1CCCCC1`, the inhibition was determined as 1.57%.

For `COc1cc2nc(NCCc3ccccc3)nc(NCc3nccs3)c2cc1OC`, the inhibition was 2.47%.

As to `CC1(C)NC(=N)N=C(NOCC=Cc2ccccc2)N1`, the inhibition was 2.87%.

Regarding `CCOC(=O)c1cnc2c(OC)cc(OC)c(Cl)c2c1Nc1cccc(C)c1C`, the inhibition is -0.69%.

Regarding `Cc1noc(C)c1-c1cccc(CNCc2cccc(-c3cccc(-c4nc5cc(C(F)(F)F)ccc5[nH]4)c3)c2)c1`, the inhibition stood at 1.85%.

For the molecule `Cc1cc(N[C@@H](CC(C)C)C(=O)NCCOc2ccccc2)nc(NCCOc2ccccc2)n1`, the inhibition turned out to be 1.16%.

`Cc1ccc(-c2nc(N3CCN(C(=O)c4ccco4)CC3)c3ccccc3n2)cc1`: the inhibition was 0.57%.

With `COc1ccc(CNC(=N)Nc2nc(-c3ccc(OCCCn4ccnc4)cc3)cs2)cc1`, the inhibition was 7.44%.

`Cc1ccc(Nc2ccnc(Nc3ccc4c(c3)CS(=O)(=O)C4)n2)cc1O`: the inhibition worked out at 3.19%.

With `N#Cc1ccc(N2C[C@@H](OCc3ccccc3)C[C@H]2C(=O)NCCC(c2ccccc2)c2ccccc2)c2ccccc12`, the inhibition turned out to be 4.29%.

Consider `CN1CCCC(CN2CCN(Cc3ccc(-c4cccc(-c5nc6ccccc6[nH]5)c4)cc3)CC2)C1` (stereo not given), for which the inhibition came out at 2.47%.

For the molecule `Cc1cc(C(F)(F)F)cc(-n2ncc(-c3ccc(C(=O)NCCNCc4ccccc4)cc3)c2N)n1`, the inhibition stood at 1.46%.

Turning to `O=c1cc(NCC2(CNCc3cn(Cc4ccccc4)c4ccccc34)CCCCC2)[nH]c2ccccc12`, the inhibition stood at 5.38%.

For `Fc1ccc(CN2CCN(c3ncnc4cc(-c5ccccc5)sc34)CC2)cc1`, the inhibition is -1.81%.

`CC1CCN(Cc2c(O)ccc3c(CN4CCC(C)CC4)c(O)ccc23)CC1`: the inhibition was found to be 6.78%.

Turning to `Cc1ccc(Nc2nnc(SCC(=O)Nc3ccc(CN4CCCC4)cc3)s2)cc1`, the inhibition is -0.59%.

Take `COc1c(C2CCN(CCCCNC(=O)c3cc(-c4ccc(C#N)cc4)n[nH]3)CC2)ccc2c1CCCC2`: the inhibition is 0.62%.

Regarding `CCOc1c(CCNCCCCNCCc2ccc3ccccc3c2OCC)ccc2ccccc12`, the inhibition was 112%.

In the case of `CN/C(=N\O)NCCN(C)C`, the inhibition worked out at 4.18%.

In the case of `COc1ccc(CCNc2nc(NCc3ccccc3)c3cc(OC)c(OC)cc3n2)cc1OC`, the inhibition was 8.24%.

As to `Cc1cc(N[C@@H](CC(C)C)C(=O)Nc2ccccc2)nc(NCc2ccccc2C)n1`, the inhibition came to 8.35%.

On to `O=C(Nc1ccc(SC(F)(F)F)cc1)Nc1ccnc2ccccc12`, for which the inhibition was -0.22%.

As to `O=[N+]([O-])c1ccc(Nc2nc(N/N=C/c3cc(Cl)cc(Cl)c3O)nc(Nc3ccccc3)n2)cc1`, the inhibition was found to be 2.61%.
